# According to PubChem BioAssay (NCATS):
# Unmarked numbers belong to inactive results. Results filed as inconclusive are left out. Calls of active or inactive are those of the source. Unless noted, calls follow the shape of the dose curve; as a rule, active = well fitted curve in the direction sought with a large enough effect; inconclusive = small, poorly fitted or top-dose-only effect, or another doubt; inactive = no such curve, though single readings can be large; an effect the other way counts as inactive or inconclusive.
# Tests used:
# [1] = target: Glucocorticoid receptor (Homo sapiens) (UniProt P04150); assay: GR-GFP Redistribution (AID 450;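 active = compounds whose dose series gives a full or clear partial fitted curve of increased nuclear translocation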; also: potency is read from the fitted curve at half-maximal effect); conditions: U2OS GR-GFP nuclear translocation, laser cytometry, 2 h
# Sequence of Glucocorticoid receptor (Homo sapiens) (P04150 whole entry, looked up, the tested form may be a part): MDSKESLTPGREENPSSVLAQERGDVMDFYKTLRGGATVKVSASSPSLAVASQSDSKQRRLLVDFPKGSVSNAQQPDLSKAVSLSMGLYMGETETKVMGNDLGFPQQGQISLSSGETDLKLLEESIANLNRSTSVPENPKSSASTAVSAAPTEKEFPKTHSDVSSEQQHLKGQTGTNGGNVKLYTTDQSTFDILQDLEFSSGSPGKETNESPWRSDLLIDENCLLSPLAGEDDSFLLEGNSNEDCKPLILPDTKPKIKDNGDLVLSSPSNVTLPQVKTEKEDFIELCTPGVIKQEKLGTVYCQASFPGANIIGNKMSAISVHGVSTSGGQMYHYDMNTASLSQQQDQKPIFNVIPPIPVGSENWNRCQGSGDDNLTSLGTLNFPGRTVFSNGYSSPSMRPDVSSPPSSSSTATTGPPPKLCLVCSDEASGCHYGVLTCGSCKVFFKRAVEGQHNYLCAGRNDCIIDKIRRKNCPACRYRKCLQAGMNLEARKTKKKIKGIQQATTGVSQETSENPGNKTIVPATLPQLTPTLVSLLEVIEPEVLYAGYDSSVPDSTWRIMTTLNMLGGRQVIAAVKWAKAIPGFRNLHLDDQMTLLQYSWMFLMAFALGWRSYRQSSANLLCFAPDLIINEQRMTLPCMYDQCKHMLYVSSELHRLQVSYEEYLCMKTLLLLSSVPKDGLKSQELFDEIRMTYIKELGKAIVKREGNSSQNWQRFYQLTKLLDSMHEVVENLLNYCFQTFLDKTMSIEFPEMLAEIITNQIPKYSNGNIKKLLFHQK
# [2] = target: Glucocorticoid receptor (Homo sapiens) (UniProt P04150); assay: GR-EFC Redistribution (AID 451; calls by dose curve; also: potency is read from the fitted curve at half-maximal effect); conditions: CHO-K1 GR-EFC translocation, beta-gal luminescence, 2 h
# How it was run: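 CHO-K1 cells stably expressing nuclear-localized β-gal enzyme acceptor and GR fused C-terminally to the enzyme donor fragment; ligand-driven nuclear translocation restores β-gal by complementation. Compounds titrated up to 46 uM final, 2 h at 37 °C; luminescence read.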
# [3] = target: Mitogen-activated protein kinase 10 (Mus musculus) (UniProt Q61831); assay: JNK3 AlphaScreen Assay (AID 530; active = well fitted curve in either direction with a large enough effect, not every such curve was filed as active;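 also: kinase came from lysate of stimulated human HepG2 cells; signal reports phosphorylation of biotinylated GST-cJun 1-79 at Ser73 with 10 µM ATP; series mostly up to about 57 µM; % is scaled to controls: 0 for no effect and ±100 for the full control effect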)
# How it was run: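 JNK3 came from HepG2 lysates pre-activated with IL-1beta and TNF-alpha and phosphorylated biotinylated GST-cJun (1-79) at 10 uM ATP, pH 7.6, room temperature. Compounds were titrated. AlphaScreen signal used anti-phospho-cJun (Ser73) antibody.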
# [4] = Validation of Assay for Modulators of Lamin A Splicing (AID 1459; active = well fitted curve in the direction sought with a large enough effect in the signal ratio; the % refers to the signal ratio;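 also: cells exposed to compound for two days before reading; 0% is about no effect; ratio rise marks activators and ratio drop marks inhibitors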)
# How it was run: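 S3 HeLa cells stably expressing a lamin A-EGFP splicing minigene and DsRed2 were seeded at 600 cells/well in Opti-MEM with 2% FBS, pin-dosed, and incubated 48 hrs at 37 °C, 5% CO2. Laser-scanning cytometry (488 nm) gave GFP/RFP total intensity ratio.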
# [5] = target: DNA repair nuclease/redox regulator APEX1 (Homo sapiens) (UniProt P27695); assay: qHTS Validation Assay for Inhibitors of the Human Apurinic/apyrimidinic Endonuclease 1 (APE1) (AID 1705;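 also: TAMRA fluorescence gain over two minutes as APE1 cuts a quenched THF abasic duplex; series mostly up to about 57 µM; % is scaled to controls: 0 for no effect and ±100 for the full control effect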)
# Sequence of DNA repair nuclease/redox regulator APEX1 (Homo sapiens) (P27695 whole entry, looked up): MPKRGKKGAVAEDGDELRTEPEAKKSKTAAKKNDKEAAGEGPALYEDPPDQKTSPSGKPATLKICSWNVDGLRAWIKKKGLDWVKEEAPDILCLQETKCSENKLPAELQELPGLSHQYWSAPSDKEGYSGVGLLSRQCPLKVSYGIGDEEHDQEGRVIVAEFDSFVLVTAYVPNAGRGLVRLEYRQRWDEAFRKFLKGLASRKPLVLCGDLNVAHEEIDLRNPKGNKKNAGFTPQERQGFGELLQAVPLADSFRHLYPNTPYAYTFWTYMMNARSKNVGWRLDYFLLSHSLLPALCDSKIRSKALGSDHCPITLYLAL
# How it was run: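 Human APE1 was preincubated with compound for 15 min at room temperature, then 50 nM (final) THF-abasic double-stranded DNA substrate bearing 5'-TAMRA and 3'-BHQ-2 was added. Incision-driven fluorescence rise (ex 525/em 598 nm) was read kinetically.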
# [6] = qHTS for differential inhibitors of proliferation of Plasmodium falciparum line 7G8 (AID 1815);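 also: potency is read from the fitted curve at half-maximal effect; parasite growth measured after three days of incubation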
# [7] = qHTS for differential inhibitors of proliferation of Plasmodium falciparum line GB4 (AID 1816); conditions: Potency: Plasmodium falciparum GB4 proliferation inhibition;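 also: potency is read from the fitted curve at half-maximal effect; parasite growth measured after 72 h incubation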
# [8] = qHTS for differential inhibitors of proliferation of Plasmodium falciparum line 3D7 (AID 1876); also: potency is read from the fitted curve at half-maximal effect
# [9] = qHTS for differential inhibitors of proliferation of Plasmodium falciparum line D10 (AID 1877);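 also: potency is read from the fitted curve at half-maximal effect; parasites grown with compound for 72 h before DNA staining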
# [10] = qHTS for differential inhibitors of proliferation of Plasmodium falciparum line Dd2 (AID 1882); conditions: Potency: Plasmodium falciparum Dd2 proliferation inhibition; also: potency is read from the fitted curve at half-maximal effect; nearly all actives have a fitted effect of over 65% in size
# How it was run: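 SYBR Green I DNA fluorescence read-out, ex 485/em 535 nm. Signals were normalized to 0.29 uM artemisinin and DMSO wells, then corrected using vehicle-only plates flanking each stack. Parasite growth ran 72 h in erythrocytes before lysis.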
# [11] = qHTS for differential inhibitors of proliferation of Plasmodium falciparum line W2 (AID 1883); conditions: Potency: Plasmodium falciparum W2 proliferation inhibition;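 also: potency is read from the fitted curve at half-maximal effect; parasites grown with compound for 72 h before lysis and staining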
# [12] = qHTS for differential inhibitors of proliferation of Plasmodium falciparum line HB3 (AID 1886); conditions: Potency: Plasmodium falciparum HB3 proliferation inhibition;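 also: potency is read from the fitted curve at half-maximal effect; parasites grown with compound for 72 h before SYBR Green readout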
# [13] = target: ATP-dependent DNA helicase Q1 (Homo sapiens) (UniProt P46063); assay: qHTS Validation Assay for Inhibitors of RecQ-Like Dna Helicase 1 (RECQ1) (AID 2353);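 also: plate controls were DMSO vehicle for no effect and enzyme-free control for full effect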
# Sequence of ATP-dependent DNA helicase Q1 (Homo sapiens) (P46063 whole entry, looked up): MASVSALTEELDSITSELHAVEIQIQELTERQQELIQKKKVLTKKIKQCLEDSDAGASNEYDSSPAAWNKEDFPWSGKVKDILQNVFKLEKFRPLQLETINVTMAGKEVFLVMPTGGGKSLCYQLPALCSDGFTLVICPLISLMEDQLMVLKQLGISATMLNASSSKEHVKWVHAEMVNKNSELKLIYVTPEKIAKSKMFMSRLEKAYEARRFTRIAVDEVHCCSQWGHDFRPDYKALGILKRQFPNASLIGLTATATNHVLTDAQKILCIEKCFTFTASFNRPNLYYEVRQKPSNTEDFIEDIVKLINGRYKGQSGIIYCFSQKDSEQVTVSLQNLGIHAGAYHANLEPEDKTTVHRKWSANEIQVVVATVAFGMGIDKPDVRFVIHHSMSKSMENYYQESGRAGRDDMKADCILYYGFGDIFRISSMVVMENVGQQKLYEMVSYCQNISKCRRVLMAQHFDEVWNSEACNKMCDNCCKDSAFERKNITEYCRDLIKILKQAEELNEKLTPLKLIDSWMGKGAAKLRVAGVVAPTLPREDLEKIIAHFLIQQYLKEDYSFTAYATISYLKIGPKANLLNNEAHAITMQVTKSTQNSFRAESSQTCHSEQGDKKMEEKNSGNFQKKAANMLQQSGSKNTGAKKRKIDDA
# How it was run: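 50 nM RECQ1T1 preincubated 15 min with compound in Tris pH 8.0 buffer with MgCl2, DTT, Tween-20 and 2.5 ug/ml poly(dI-dC); started with 200 nM TAMRA/BHQ-2 forked duplex and 2 mM ATP. Unwinding read as fluorescence (525/598 nm), two reads 2 h apart.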
# [14] = target: M-phase phosphoprotein 8 (Homo sapiens) (UniProt Q99549); assay: qHTS Validation Assay for Inhibitors for MPP8 Chromodomain Interactions with Methylated Histone Tails (AID 488949);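 also: AlphaScreen signal from MPP8 chromodomain bound to biotinylated H3K9me3 peptide; top concentration of the series differs between compounds; % is scaled to controls: 0 for no effect and ±100 for the full control effect; nearly all actives have a fitted effect of over 55% in size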
# How it was run: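 MPP8 (50 nM) was preincubated with biotinylated H3(1-18)K9me3 peptide (50 nM) in PBS pH 7.4, 0.01% Tween-20 for 30 min at room temperature, then with compounds for 30 min; binding was detected by AlphaScreen.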
# [15] = target: Thyrotropin receptor (Homo sapiens) (UniProt P16473); assay: qHTS Assay for Antagonists of the Thyroid Stimulating Hormone Receptor (AID 488980); also: series mostly up to about 58 µM; 0% is about no effect
# Sequence of Thyrotropin receptor (Homo sapiens) (P16473 whole entry, looked up): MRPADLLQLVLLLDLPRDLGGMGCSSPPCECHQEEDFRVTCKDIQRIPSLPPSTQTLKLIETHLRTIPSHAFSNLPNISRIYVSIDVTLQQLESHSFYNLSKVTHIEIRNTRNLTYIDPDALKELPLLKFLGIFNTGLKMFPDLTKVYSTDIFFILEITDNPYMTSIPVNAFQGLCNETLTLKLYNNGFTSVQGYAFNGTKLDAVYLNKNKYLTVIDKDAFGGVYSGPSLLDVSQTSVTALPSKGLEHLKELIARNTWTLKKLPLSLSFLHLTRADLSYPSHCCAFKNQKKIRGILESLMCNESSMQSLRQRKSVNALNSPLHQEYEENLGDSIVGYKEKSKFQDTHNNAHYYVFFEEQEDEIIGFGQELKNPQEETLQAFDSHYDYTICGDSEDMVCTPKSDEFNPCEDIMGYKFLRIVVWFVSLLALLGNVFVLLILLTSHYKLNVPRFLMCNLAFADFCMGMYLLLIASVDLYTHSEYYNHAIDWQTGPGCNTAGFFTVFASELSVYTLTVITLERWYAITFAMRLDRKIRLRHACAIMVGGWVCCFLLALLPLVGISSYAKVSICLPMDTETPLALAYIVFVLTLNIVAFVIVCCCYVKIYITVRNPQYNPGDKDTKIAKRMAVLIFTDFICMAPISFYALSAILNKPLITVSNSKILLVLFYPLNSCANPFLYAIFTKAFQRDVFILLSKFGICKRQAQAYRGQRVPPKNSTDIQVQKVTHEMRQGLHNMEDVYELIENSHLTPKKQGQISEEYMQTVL
# How it was run: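 HEK293 cells transfected with human TSHR, suspended in HEPES-buffered HBSS with 70 uM RO 20-1724, were treated with compounds plus TSH at EC80 (4 nM final). cAMP was measured by competitive HTRF (cryptate anti-cAMP antibody, cAMP-d2 acceptor).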
# [16] = target: Thyrotropin-releasing hormone receptor (Homo sapiens) (UniProt P34981); assay: qHTS for Small Molecule Agonists and Allosteric Enhancers of Human TRH Receptor: Validation Screen for Agonists (AID 493127;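 active = calcium activation more than 3 SD above the typical response in the agonist read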;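 also: intracellular calcium rise by fluo-8 fluorescence before TRH EC20 addition; 0% is about no effect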); conditions: TRH receptor agonist cell assay; at 2 µM; hits give high values
# Sequence of Thyrotropin-releasing hormone receptor (Homo sapiens) (P34981 whole entry, looked up): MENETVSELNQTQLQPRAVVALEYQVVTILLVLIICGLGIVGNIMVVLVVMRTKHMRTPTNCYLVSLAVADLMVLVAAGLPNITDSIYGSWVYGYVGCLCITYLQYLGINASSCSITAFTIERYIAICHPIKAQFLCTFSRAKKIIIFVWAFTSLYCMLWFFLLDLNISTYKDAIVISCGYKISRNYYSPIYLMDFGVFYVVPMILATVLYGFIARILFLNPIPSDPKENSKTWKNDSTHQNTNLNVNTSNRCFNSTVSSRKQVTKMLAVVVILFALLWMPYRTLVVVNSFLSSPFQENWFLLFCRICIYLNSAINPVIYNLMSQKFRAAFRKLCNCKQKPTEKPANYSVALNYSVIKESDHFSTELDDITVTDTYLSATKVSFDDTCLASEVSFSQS
# How it was run: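 TRHR-expressing cells were plated overnight in serum-containing medium, then loaded with fluo-8 calcium dye at room temperature for 30 min–1.5 h. After a 10 s baseline, compound was pin-transferred and calcium fluorescence (ex 480/em 530) read kinetically for agonist response.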
# [17] = target: DNA dC->dU-editing enzyme APOBEC-3G (Homo sapiens) (UniProt Q9HC16); assay: qHTS for inhibitors of Vif-A3G interactions: Validation (AID 588379); also: 0% is about no effect
# Sequence of DNA dC->dU-editing enzyme APOBEC-3G (Homo sapiens) (Q9HC16 whole entry, looked up): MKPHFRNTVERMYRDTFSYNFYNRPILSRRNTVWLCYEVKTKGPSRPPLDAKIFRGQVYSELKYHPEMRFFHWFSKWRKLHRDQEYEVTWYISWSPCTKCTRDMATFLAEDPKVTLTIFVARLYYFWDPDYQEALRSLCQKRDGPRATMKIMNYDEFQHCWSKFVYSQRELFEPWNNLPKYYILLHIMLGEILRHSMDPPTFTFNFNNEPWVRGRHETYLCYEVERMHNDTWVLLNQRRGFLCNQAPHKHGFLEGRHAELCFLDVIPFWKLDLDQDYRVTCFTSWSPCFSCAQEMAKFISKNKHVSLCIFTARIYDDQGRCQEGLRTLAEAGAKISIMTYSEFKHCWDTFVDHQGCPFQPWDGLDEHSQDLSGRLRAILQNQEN
# How it was run: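 HeLa cells stably expressing Vif and A3G-eYFP, 700 cells/well, incubated overnight at 37 deg C, then exposed to compound overnight at 37 deg C. Inhibition of Vif-mediated degradation read as increased yellow fluorescence (Ex 488/Em 500-530) by laser-scanning cytometry.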
# [18] = target: Voltage-gated inwardly rectifying potassium channel KCNH2 (Homo sapiens) (UniProt Q12809); assay: qHTS Assay for Small Molecule Inhibitors of the Human hERG Channel Activity (AID 588834);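 also: potency is read from the fitted curve at half-maximal effect; lower thallium flux fluorescence means stronger hERG block; nearly all actives have a fitted effect of over 50% in size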
# Sequence of Voltage-gated inwardly rectifying potassium channel KCNH2 (Homo sapiens) (Q12809 whole entry, looked up): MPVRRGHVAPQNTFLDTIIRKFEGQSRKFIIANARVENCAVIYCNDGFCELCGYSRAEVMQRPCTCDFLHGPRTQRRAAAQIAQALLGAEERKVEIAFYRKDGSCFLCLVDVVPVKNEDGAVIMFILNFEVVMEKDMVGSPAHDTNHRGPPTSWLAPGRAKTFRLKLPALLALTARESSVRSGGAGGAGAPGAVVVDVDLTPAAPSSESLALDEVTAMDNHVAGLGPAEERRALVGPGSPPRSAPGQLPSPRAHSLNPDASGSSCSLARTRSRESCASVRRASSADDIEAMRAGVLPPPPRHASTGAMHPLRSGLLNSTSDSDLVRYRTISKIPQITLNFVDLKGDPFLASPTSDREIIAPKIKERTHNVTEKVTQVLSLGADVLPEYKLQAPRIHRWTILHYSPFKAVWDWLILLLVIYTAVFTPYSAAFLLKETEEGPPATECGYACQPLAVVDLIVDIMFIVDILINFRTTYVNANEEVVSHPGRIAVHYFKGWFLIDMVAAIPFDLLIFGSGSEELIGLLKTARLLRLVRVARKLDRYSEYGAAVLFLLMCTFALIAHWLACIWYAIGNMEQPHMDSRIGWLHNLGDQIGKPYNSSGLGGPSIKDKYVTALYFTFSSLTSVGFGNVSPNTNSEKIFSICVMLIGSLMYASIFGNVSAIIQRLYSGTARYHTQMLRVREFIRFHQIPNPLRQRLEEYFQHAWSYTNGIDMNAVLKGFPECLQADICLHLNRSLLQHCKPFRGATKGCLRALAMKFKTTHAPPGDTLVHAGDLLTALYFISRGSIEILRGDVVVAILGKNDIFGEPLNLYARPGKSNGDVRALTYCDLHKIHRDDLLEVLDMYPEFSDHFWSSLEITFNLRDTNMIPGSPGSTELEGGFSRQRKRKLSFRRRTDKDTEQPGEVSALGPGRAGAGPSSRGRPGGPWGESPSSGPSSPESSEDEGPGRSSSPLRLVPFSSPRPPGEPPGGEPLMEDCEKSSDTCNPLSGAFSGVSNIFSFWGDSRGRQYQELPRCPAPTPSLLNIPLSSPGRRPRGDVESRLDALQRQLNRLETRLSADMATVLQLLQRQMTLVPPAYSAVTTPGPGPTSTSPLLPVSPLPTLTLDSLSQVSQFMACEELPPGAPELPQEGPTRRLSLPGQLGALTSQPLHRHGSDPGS
# How it was run: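 U2OS cells transduced with hERG via BacMam (MOI ~100), plated 2000/well, loaded with FluxOR thallium dye, compound ~10 min, then stimulation buffer; fluorescence decrease read kinetically; AC50 from Hill fits.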
# [19] = test system: Zika virus NS2B-NS3 protease; assay: Primary screen GU AMC qHTS for Zika virus inhibitors (AID 1347154);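 also: 0% = no-inhibitor control and -100% = no-enzyme control; nearly all actives have a fitted effect of over 70% in size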
# How it was run: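 Unlinked Zika NS2B hydrophilic domain/NS3 protease domain noncovalent complex (25 nM final) in 10 mM Tris-HCl pH 8.0, 0.01% Tween 20, with AMC peptide substrate. Fluorescence (ex 340, em 450 nm) change over 15 min, room temperature; percent inhibition fitted to 4-parameter Hill equation.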
# [20] = Primary qHTS for small molecule stabilizers of the endoplasmic reticulum resident proteome: Secreted ER Calcium Modulated Protein (SERCaMP) assay (AID 1508630); also: % is scaled to controls: 0 for no effect and ±100 for the full control effect
# How it was run: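 GLuc-SERCaMP-expressing SH-SY5Y cells, pretreated 16 h with compound, are challenged with thapsigargin to empty ER calcium stores; after 4 h, coelenterazine is added directly to the medium and luminescence is imaged.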
compound,measurement,setting,value
FC(F)(F)c1cc(CO[C@H]2CCCN[C@H]2c2ccccc2)cc(C(F)(F)F)c1,Potency,[1],> 46 µM
same,Potency,[2],> 46 µM
same,Potency,[3],inactive
same,outcome,[4],inactive
same,Potency,[5],inactive
same,Potency,[6],7.94 µM (active)
same,Potency,[7],11.2 µM (active)
same,Potency,[8],11.2 µM (active)
same,Potency,[9],11.2 µM (active)
same,Potency,[10],12.6 µM (active)
same,Potency,[11],7.08 µM (active)
same,Potency,[12],12.6 µM (active)
same,Potency,[13],inactive
same,Potency,[14],inactive
same,outcome,[15],inactive
same,activation,[16],2.81%
same,Potency,[17],inactive
same,Potency,[18],8.91 µM (active)
same,Potency,[19],inactive
same,Potency,[20],inactive
